Rows were chosen to be rich in hits. Some 8.1% of all compounds tested hit in one or more screens of this group.
SW480 rereplic: A quantitative high throughput screen for small molecules that induce DNA re-replication in SW480 colon adenocarcinoma cells; SW480 DNA re-replication, Hoechst DNA content imaging, 48 h; Potency, µM (highest dose often 46.1 µM), hits mostly activators; actives 1.8% (n = 340,000); AID 624297, 2012; also: nearly all actives have a fitted effect of over 55% in size
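SW480 cells exposed to compounds for 48 hr at 37 C, 5% CO2, then Hoechst-stained 40 min. Nuclear DNA content imaged by fluorescence scanning (405 nm excitation, 500-530 nm emission); re-replication scored as increased high-intensity nuclei.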
KB-3-1 cytotox: qHTS assay for MDR1-selective chemotherapeutics: Primary screen using the parental adenocarcinoma cell KB-3-1. KB-3-1 viability, CellTiter-Glo ATP luminescence, 72 h. Potency, µM (titrated, usually from 46.1 µM), most hits filed as cytotoxic. actives 1.4% (n = 400,000); also: nearly all actives have a fitted effect of over 60% in size
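Parental KB-3-1 viability, qHTS format: 72 h compound exposure, 37 °C; CellTiter-Glo; media-only wells and DMSO plates as controls; concentration-effect fits on corrected data.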
MCF10A rereplic: A quantitative high throughput screen for small molecules that induce DNA re-replication in MCF 10a normal breast cells. MCF 10A DNA re-replication, Hoechst nuclear intensity, 48 h. Potency, µM (top dose mostly 46.1 µM), actives largely listed as activators. actives 2.9% (n = 350,000); also: nearly all actives have a fitted effect of over 50% in size
KB-V1 cytotox: qHTS assay for MDR1-selective chemotherapeutics: Primary screen using the drug-selected MDR subline cells KB-V1; AID 1347076, 2019; KB-V1 MDR cells viability, CellTiter-Glo, 72 h; actives 3.4% (n = 400,000); Potency, µM (titrated, usually from 46.1 µM), most hits filed as cytotoxic; also: nearly all actives have a fitted effect of over 60% in size
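Cytotoxicity toward P-gp-expressing KB-V1 cells was determined as loss of CellTiter-Glo luminescence after 72 h at 37 degrees C. Compounds were tested in quantitative HTS format across a concentration range, with curves fitted to normalized data.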
ELG1 DNA repair: qHTS screen for small molecules that inhibit ELG1-dependent DNA repair in human embryonic kidney (HEK293T) cells expressing luciferase-tagged ELG1; HEK293T ELG1-luciferase reporter, luminescence, 16 h; DNA damage induced by 5-fluorouridine; Potency, µM (highest dose often 46.1 µM), most hits filed as inhibitors; actives 2.3% (n = 330,000); also: nearly all actives have a fitted effect of over 55% in size
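In this reporter screen, reduction of luminescence relative to DMSO vehicle indicated activity. Compounds and 5-fluorouridine were added together to 2,000 cells per well, incubated for 16 hr at 37 °C, then developed with ONE-Glo.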
Large screens that a line does not name were inactive. Calls follow the shape of the dose curve; as a rule, active = well fitted curve in the direction sought with a large enough effect; inconclusive = small, poorly fitted or top-dose-only effect, or another doubt; inactive = no such curve, though single readings can be large; an effect the other way counts as inactive or inconclusive.

S=C(NC1CCCCC1)N1CCOCC1	none
CCC(CC)C(C(=O)NCc1ccccc1)N1CCN(CCN2CCOCC2)CC1 (stereo not drawn)	none (no result: SW480 rereplic, MCF10A rereplic, ELG1 DNA repair)
O=S(Cc1ccccc1)CC(O)(c1ccc(Cl)cc1)c1ccc(Cl)cc1 (stereo not drawn)	SW480 rereplic inconclusive, KB-3-1 cytotox inconclusive, MCF10A rereplic inconclusive, KB-V1 cytotox 20.6µM
Cn1c(=O)oc2cc(S(=O)(=O)N3CCCC(C(=O)N4CC=C(c5ccccc5)CC4)C3)ccc21 (stereo not drawn)	ELG1 DNA repair 5.8µM (no result: SW480 rereplic, KB-3-1 cytotox, MCF10A rereplic, KB-V1 cytotox)
CN(Cc1ccccc1)C(=O)c1oc(=O)c2ccccc2c1-c1ccccc1	SW480 rereplic inconclusive, MCF10A rereplic inconclusive, KB-V1 cytotox 8.2µM
Cc1ccsc1CCN1C(=O)N(c2ccccc2)C(=O)C1CC(=O)Nc1ccc(F)cc1 (stereo not drawn)	KB-3-1 cytotox 23.1µM, KB-V1 cytotox inconclusive (no result: SW480 rereplic, MCF10A rereplic, ELG1 DNA repair)
O=[N+]([O-])c1ccc(Cl)c(/C=N/n2c(COc3ccccc3)n[nH]c2=S)c1	SW480 rereplic inconclusive, MCF10A rereplic inconclusive, KB-V1 cytotox 16.4µM
Cc1ccc(-c2cc(=O)c3ccccc3[nH]2)cc1	SW480 rereplic inconclusive, KB-3-1 cytotox inconclusive, MCF10A rereplic 13µM, KB-V1 cytotox inconclusive, ELG1 DNA repair inconclusive
CCOc1ccc(NC(=O)Cn2c(=O)n(-c3cccc(Cl)c3)c(=O)c3c2c2cc(C)ccc2n3C)cc1	KB-V1 cytotox inconclusive (no result: SW480 rereplic, MCF10A rereplic, ELG1 DNA repair)
O=C(N=Nc1c(O)n(Cc2ccccc2)c2ccccc12)c1ccc(O)cc1	KB-3-1 cytotox inconclusive, KB-V1 cytotox 15µM, ELG1 DNA repair inconclusive
CCN1CCN(Cc2ccc(NC(=O)c3cc(NC(=O)c4cnn(-c5ccccc5)c4N)cc(OC)c3)cc2C(F)(F)F)CC1	MCF10A rereplic 14.6µM
COc1cccc(Oc2nc(-c3ccncc3)nc3ccccc23)c1	KB-3-1 cytotox inconclusive, MCF10A rereplic 18µM, KB-V1 cytotox inconclusive
O=C(COC(=O)CCSc1ccc(Cl)cc1)NCc1ccc(Cl)cc1	MCF10A rereplic inconclusive, KB-V1 cytotox inconclusive
COc1cccc(-n2c(CN3CCN(c4cccc(C)c4)C(C)C3)nc3ccc([N+](=O)[O-])cc3c2=O)c1 (stereo not drawn)	ELG1 DNA repair 11.6µM
Cc1ccc(NC(=O)c2ccc(S(=O)(=O)N3CCOCC3)cc2)nc1	KB-V1 cytotox 16.4µM
Cc1cc(C)n(CC(O)COc2ccc3ccccc3c2)n1 (stereo not drawn)	KB-V1 cytotox inconclusive, ELG1 DNA repair inconclusive
COC(=O)C(NNc1ccccc1)(NC(=O)c1ccccc1F)C(F)(F)F (stereo not drawn)	none
COc1cc(NC(=O)c2ccco2)c(C(=O)OCC(=O)c2c[nH]c3ccccc23)cc1OC	SW480 rereplic inconclusive, MCF10A rereplic 23µM, ELG1 DNA repair 8.2µM
Cc1cc(NC(=O)CSc2nc(-c3ccco3)cc(C(F)(F)F)n2)no1	SW480 rereplic 0.73µM, KB-3-1 cytotox 0.82µM, MCF10A rereplic 3.3µM, KB-V1 cytotox inconclusive, ELG1 DNA repair inconclusive
Cc1ccc(C(=O)C2=C(O)C(=O)N(CCCn3ccnc3)C2c2ccc(OC(C)C)cc2)o1 (stereo not drawn)	none
COC(=O)C1=C(C)Nc2nc3ccccc3n2C1c1cc(OC)c(OC)c(OC)c1 (stereo not drawn)	ELG1 DNA repair inconclusive
O=c1[nH][nH]c2cc(=O)n(-c3cccc(C(F)(F)F)c3)nc12	KB-V1 cytotox inconclusive
Oc1ccc(Oc2ccc3c(C(F)(F)F)cc(C(F)(F)F)nc3n2)cc1	SW480 rereplic inconclusive, MCF10A rereplic inconclusive, ELG1 DNA repair 18.4µM
Cn1c(SCc2ccc(F)cc2)nnc1-c1cccs1	KB-V1 cytotox 16µM, ELG1 DNA repair inconclusive
CCOc1ccccc1N1CCN(C(=O)CC(C)C)CC1	KB-V1 cytotox 23µM
COc1ccc(OC)c(/C=C/c2ccc3ccccc3n2)c1	none (no result: SW480 rereplic, MCF10A rereplic, ELG1 DNA repair)
CCC(C)(C#CCN1CCCCC1)OCCC#N (stereo not drawn)	SW480 rereplic 18.4µM
COc1ccc(C(=O)/C(C#N)=N/Nc2cccc([N+](=O)[O-])c2)cc1	SW480 rereplic inconclusive, KB-3-1 cytotox inconclusive, MCF10A rereplic inconclusive, KB-V1 cytotox 5.8µM, ELG1 DNA repair inconclusive
COc1ccc(C(=O)NCC(c2ccccc2)c2ccccc2)cc1S(=O)(=O)N1CCOCC1	KB-V1 cytotox 8.2µM (no result: ELG1 DNA repair)
c1ccc(Cn2nnc3c(N4CCCC4)ncnc32)cc1	KB-V1 cytotox 18µM
O=C(N/N=C/c1ccccn1)c1cccc([N+](=O)[O-])c1	SW480 rereplic inconclusive, ELG1 DNA repair inconclusive
CC(=O)c1ccc2noc(-c3ccc(F)cc3)c2c1	none
CCOC(=O)C1=C(c2ccc(OC)cc2)OC(N)=C(C#N)C1c1cccnc1 (stereo not drawn)	none
CCOc1ccc2cc(C3CC(c4ccco4)=NN3S(=O)(=O)c3ccccc3)c(Cl)nc2c1 (stereo not drawn)	KB-V1 cytotox 5.8µM
CCOC(=O)c1sc(NC(=O)CSc2ccccn2)c(C#N)c1C	MCF10A rereplic 21µM (no result: ELG1 DNA repair)
COc1ccc(NC(=O)C2CCCN2C(=O)OCc2ccccc2)cc1 (stereo not drawn)	none
COc1ccc(C(=O)/C=C/c2ccc(O)cc2)c2c1CC(O)C(C)(C)O2 (stereo not drawn)	KB-3-1 cytotox inconclusive, KB-V1 cytotox inconclusive, ELG1 DNA repair 23µM
CC(C)(C)c1nnc(N/N=C/c2ccccc2)n(N)c1=O	SW480 rereplic inconclusive, KB-V1 cytotox inconclusive
CCc1nonc1NC(=O)c1oc2cc(Br)ccc2c1C	ELG1 DNA repair inconclusive
CCOc1ccc(NC(=O)c2oc3ccccc3c2NC(=O)C2CCCCC2)cc1	KB-V1 cytotox inconclusive (no result: SW480 rereplic, MCF10A rereplic, ELG1 DNA repair)
N#Cc1cc2ccccc2nc1SCC(=O)NC1CC1	ELG1 DNA repair inconclusive
CCCCn1c(=O)[nH]c(=O)c2c1nc(-c1ccsc1)n2Cc1ccccc1	KB-V1 cytotox inconclusive, ELG1 DNA repair 18µM
CCOc1ccc(CN2CCNC(=O)C2CC(=O)NCc2csc(C(C)C)n2)cc1 (stereo not drawn)	KB-V1 cytotox inconclusive
CCCCC1=CC2=CC(=O)C(C)(OC(=O)CC)C(=O)C2=CN1CCOC (stereo not drawn)	KB-3-1 cytotox inconclusive, KB-V1 cytotox inconclusive, ELG1 DNA repair inconclusive
O=C(Cn1cnc([N+](=O)[O-])c1)Nc1ccc(F)c(Cl)c1	none
C#CCOCCOCCOCCNc1nc(N2CCN(C(=O)C([C@@H](C)CC)n3cc(C(N)COC(=O)C(F)(F)F)nn3)CC2)nc(N2CCN(C(=O)[C@H](Cc3cc4ccccc4[nH]3)n3cc(C(N)CO)nn3)CC2)n1 (stereo partly drawn)	none (no result: ELG1 DNA repair)
Cc1nonc1NC(=O)CSc1nc(CCC2CCCC2)nc2ccccc12	MCF10A rereplic 7.31µM
O=C(O)CC(SCC(=O)Nc1ccc(Cl)c(S(=O)(=O)N2CCOCC2)c1)C(=O)O (stereo not drawn)	ELG1 DNA repair inconclusive
COC(=O)c1ccc(NC(=O)COc2ccc(S(=O)(=O)N3CCCCC3)cc2)cc1	KB-V1 cytotox 5.2µM
COCCNC(=O)C1(C)CCCN(C(=O)c2ccc3c(c2)OCO3)C1 (stereo not drawn)	none (no result: SW480 rereplic, MCF10A rereplic, ELG1 DNA repair)

Screening data from PubChem.
